Screens deposited in PubChem by National Center for Advancing Translational Sciences (NCATS).
Sfp inh: blocks B. subtilis Sfp PPTase activity; Q9F4F7; Biochemical Sfp PPTase activity, qHTS; Potency, µM, inactives show largest response in the series, negative = inhibition, usual class: inhibitors; hit rate 3.5% among 310,000; AID 1490;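 further: the enzyme is Sfp with the accession as filed and its product quenches rhodamine fluorescence; 0% = enzyme reaction without inhibitor and -100% = no enzyme wells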
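Buffer: 50 mM Hepes-Na pH 7.6, 10 mM MgCl2, 0.01% Nonidet P-40, 0.01% BSA. Enzyme 15 nM, pre-exposed to compound 15 min; substrates then added and fluorescence change tracked over 30 min.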
BAZ2B block: BAZ2B (human) inhibition. Potency, µM (series often up to 114 µM), inactives show top-dose activity change, negative = inhibition, actives largely listed as inhibitors. AlphaScreen BAZ2B-H3K14Ac peptide displacement. hit rate 4.4% among 360,000. Q9UIF8. AID 504333; further: on the % scale 0 is the no-effect control and ±100 the full control effect; nearly all actives have a fitted effect of over 60% in size
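AlphaScreen displacement: compounds (up to 110uM) incubated 30 min at room temperature with a preformed 50 nM BAZ2B/50 nM biotinylated H3K14Ac peptide complex in PBS pH 7.4 with Tween-20. Donor and acceptor beads at 10 ug/mL final added, 20 min light-protected before reading.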
G9a block: inhibitors of human histone lysine methyltransferase G9a; Potency, µM (highest dose often 102 µM), inactives show top-dose activity, negative = inhibition, usual class: inhibitors; hit rate 8.8% among 350,000; G9a H3K9 monomethylation, AlphaScreen, 2 h; Q96KQ7; further: on the % scale 0 is the no-effect control and ±100 the full control effect; nearly all actives have a fitted effect of over 75% in size
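AlphaScreen read-out: biotin-H3K9 peptide (500 nM) methylation by 20 nM enzyme with 20 uM SAM, 2 h at room temperature after 15 min compound preincubation; anti-monomethyl H3K9 antibody plus donor/acceptor beads, 10 min dark.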
HP1b binding inh: blocks HP1-beta chromodomain binding to methylated histone tails; AlphaScreen HP1-beta / biotin-H3K9me3 peptide binding; Potency, µM (titrated, usually from 114 µM), for the others: top-dose activity change, negative = inhibition, hits mostly inhibitors; hit rate 0.56% among 390,000; further: nearly all actives have a fitted effect of over 70% in size
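AlphaScreen: HP1-beta (50 nM) preformed 30 min with biotin-H3(1-18)K9me3 peptide (50 nM) in PBS pH 7.4, 0.01% Tween-20. Compound added for 30 min at RT, then streptavidin donor/nickel chelate acceptor beads (10 ug/mL) for 30 min.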
JMJD2A Tudor inh: blocks the human JMJD2A Tudor domain | AlphaScreen JMJD2A-Tudor / H3K4me3 peptide binding | Potency, µM (series often up to 114 µM), for inactives: at the top dose activity change, negative = inhibition, hits mostly inhibitors | hit rate 4.4% among 390,000 | AID 504339 | O75164; further: on the % scale 0 is the no-effect control and ±100 the full control effect; nearly all actives have a fitted effect of over 50% in size
The depositor's hits bear a star; [ ] = remark or other dose. Shown are actives, neighbours in structure and some others; about 12% of the full set was active somewhere. The call rests on the fitted dose curve; in most records, active means well fitted curve in the direction sought with a large enough effect; inconclusive means small, poorly fitted or top-dose-only effect, or another doubt; inactive means no such curve, though single readings can be large; an effect the other way counts as inactive or inconclusive. Potency means the concentration at half of the fitted maximal effect.

Oc1ccc(C(c2nnnn2C2CCCC2)N2CCc3ccccc3C2)cc1 (stereo not drawn) was read as Sfp inh 50.1µM*, BAZ2B block 56.2µM*, G9a block 4.47µM*, HP1b binding inh -10.3% and JMJD2A Tudor inh 6.8%[11.4 µM].
For Nc1c2c(nc3ccc(Br)cc13)N(c1ccccc1)CC2 the results were Sfp inh 17.8µM*, BAZ2B block 39.8µM*, G9a block inconclusive, HP1b binding inh 50.1µM* and JMJD2A Tudor inh 10µM*.
For Cc1cc(C)c2c(N)c(C(=O)NNC(=O)c3ccccc3)sc2n1 the results were Sfp inh -7.1%, BAZ2B block -25.5%, G9a block 44.7µM*, HP1b binding inh 42.2% and JMJD2A Tudor inh -11.2%.
COC(C(=O)Nc1ccnn1C1CCN(C(=O)c2ccc(C=O)cc2)CC1)c1ccccc1 (stereo not drawn) was read as Sfp inh 13.4%, BAZ2B block -2.2%, HP1b binding inh 34.6% and JMJD2A Tudor inh -7.6%.
For Cc1cc(NC(=O)CN2C(=O)NC(CC(C)C)C2=O)ccc1Br (stereo not drawn) the results were BAZ2B block 10.5%, G9a block 23.8%[12.7 µM], HP1b binding inh 25.6% and JMJD2A Tudor inh -16.9%.
Screening Cc1cccc(C)c1OCCn1c(CCNC(=O)C2CCCCC2)nc2ccccc21 returned BAZ2B block -30.4%, G9a block 5.5%[59 µM], HP1b binding inh 30.4% and JMJD2A Tudor inh -17.1%.
For COc1ccc(-n2cc(-c3ccccc3)c3c(N4CCN(CCO)CC4)ncnc32)cc1 the results were Sfp inh inconclusive, BAZ2B block inconclusive, G9a block 50.1µM*, HP1b binding inh -8.7% and JMJD2A Tudor inh inconclusive.
CCN(c1ccc(OC)cc1)S(=O)(=O)c1nnc(NC(=O)COc2ccc(C)cc2)s1 was read as Sfp inh 6.1%, BAZ2B block -10.2%, HP1b binding inh 31.3% and JMJD2A Tudor inh -12.1%.
Screening CC1=NN(c2ccccc2)C(=O)/C1=C\c1cn(-c2ccccc2)nc1C returned Sfp inh 10.5%, G9a block inconclusive, HP1b binding inh 8.91µM* and JMJD2A Tudor inh inconclusive.
Screening CCCn1c(SCC(=O)Nc2cc(S(=O)(=O)N3CCOCC3)ccc2OC)n[nH]c1=O returned Sfp inh 39.8µM*, BAZ2B block -23.6%, G9a block 3.16µM*, HP1b binding inh -6.5% and JMJD2A Tudor inh -5.5%.
`CC(=O)c1c(COC(=O)c2cccc(C)c2)nc2ccccc2[n+]1[O-]` gave Sfp inh -5.2%, BAZ2B block -25.4%, G9a block inconclusive, HP1b binding inh 11.2% and JMJD2A Tudor inh inconclusive.
`COc1ccc(OC)c(/C=C2\SC(N3CCCC(C)C3)=NC2=O)c1` (stereo not drawn) gave Sfp inh inconclusive, BAZ2B block -4.4%, G9a block 28.2µM*, HP1b binding inh 45.7% and JMJD2A Tudor inh 7.5%.
For O=C(Cc1ccc([N+](=O)[O-])cc1)Nc1ccc2c(c1)OCO2 the results were Sfp inh 15.1%, BAZ2B block 8.8%, G9a block 10.0%, HP1b binding inh 23.2% and JMJD2A Tudor inh -0.7%.
Screening Cc1nnc(SC/C=C/c2ccccc2)n(N)c1=O returned Sfp inh 9.0%, BAZ2B block -31.9%, G9a block -1.4%, HP1b binding inh 13.8% and JMJD2A Tudor inh 2.2%.
Screening O=c1cc(-c2ccccc2)n2c(SCc3c(F)cccc3Cl)nnc2[nH]1 returned BAZ2B block 0.3%, G9a block -0.7%[59 µM], HP1b binding inh 9.4% and JMJD2A Tudor inh -7.5%.
For O=c1[nH]c2cc3c(cc2cc1C(c1nnnn1CC1CCCO1)N1CCCCCC1)OCCO3 (stereo not drawn) the results were Sfp inh 1.0%, BAZ2B block inconclusive, G9a block 11.2µM*, HP1b binding inh 20.3% and JMJD2A Tudor inh -14.2%.
Screening CCOC(=O)c1c(NC(=O)/C=C/c2ccc(C)o2)sc(C)c1C returned Sfp inh 35.5µM*, BAZ2B block -2.0%, G9a block 8.91µM*, HP1b binding inh inconclusive and JMJD2A Tudor inh -12.2%.
Cc1ccc(-n2c(=O)c3ccc(C(=O)NCc4ccco4)cc3n(Cc3ccc(Cl)cc3)c2=O)cc1 was read as G9a block 0.2%[59 µM], HP1b binding inh 21.8% and JMJD2A Tudor inh -12.7%.
CC(c1ncncc1F)[C@](O)(Cn1cncn1)c1ccc(F)cc1F (stereo partly drawn) was read as Sfp inh 13.9% and G9a block 16.9%[59 µM].
CCOc1cc(C=O)ccc1OCC(=O)N1CCCC1 was read as Sfp inh 12.8%, BAZ2B block 12.0%, G9a block -0.3%, HP1b binding inh 46.6% and JMJD2A Tudor inh -10.9%.
CCc1nc(NCCO)c(C#N)c2c1CSC(C)(C)C2 was read as Sfp inh 70.8µM*, BAZ2B block -7.2%, HP1b binding inh 63.6% and JMJD2A Tudor inh -8.7%.
For COC(=O)c1ccc(CSc2nc3scc(-c4cccs4)c3c(=O)[nH]2)o1 the results were Sfp inh 56.2µM*, G9a block inconclusive, HP1b binding inh 4.2% and JMJD2A Tudor inh 44.7µM*.
`Cc1nc(-c2ccccc2)sc1CCNS(=O)(=O)c1ccccc1` gave BAZ2B block -1.5%, G9a block 8.1%[59 µM], HP1b binding inh 24.9%[57 µM] and JMJD2A Tudor inh -7.4%.
For O=c1[nH]c(=S)c2ncn(-c3ccccc3)c2[nH]1 the results were Sfp inh 17.8µM*, BAZ2B block inconclusive, G9a block 25.1µM*, HP1b binding inh -6.9% and JMJD2A Tudor inh 14.1µM*.
COc1ccc(-c2nc(CN3CCN(c4ncnc5ccccc45)CC3)c(C)o2)c(OC)c1 was read as Sfp inh 9.6%, BAZ2B block -35.5%, G9a block inconclusive, HP1b binding inh 46.1% and JMJD2A Tudor inh -35.1%.
`COc1ccc(Cn2nnnc2C(c2cc3ccc(OC)cc3[nH]c2=O)N2CCC(C)CC2)cc1` (stereo not drawn) gave Sfp inh 39.8µM*, BAZ2B block -31.3%, G9a block inconclusive, HP1b binding inh 6.7% and JMJD2A Tudor inh -15.1%.
COc1ccc(OC)c(Nc2sc(C(=O)c3ccccc3)c(N)c2S(=O)(=O)c2ccccc2)c1 was read as BAZ2B block -5.1%, G9a block 10.4%[59 µM], HP1b binding inh 12.9% and JMJD2A Tudor inh -24.2%.
Screening C[C@H](Nc1ccc(C(F)(F)F)cc1[N+](=O)[O-])C(=O)O returned Sfp inh 23.4%, BAZ2B block -15.0%, G9a block 56.2µM*, HP1b binding inh 0.7%[57 µM] and JMJD2A Tudor inh -18.4%.
COc1ccc(CC(=O)N2CCc3cc(OC)c(OC)cc3C2COc2ccc(OC)cc2)cc1 (stereo not drawn) was read as BAZ2B block -38.6%, G9a block inconclusive, HP1b binding inh 13.4% and JMJD2A Tudor inh inconclusive.
Screening O=C(NCc1ccccn1)c1ccc2nc(C3CCCCC3)oc2c1 returned Sfp inh 11.6%, BAZ2B block -22.8%, G9a block 13.3%, HP1b binding inh 57.4% and JMJD2A Tudor inh 6.0%.
CC(C)(C)OC1NS(=O)(=O)OCC1NCOC(Cl)(Cl)Cl (stereo not drawn) was read as Sfp inh 12.6µM*, BAZ2B block 50.1µM*, G9a block 31.6µM*, HP1b binding inh 6.8% and JMJD2A Tudor inh 79.4µM*.
`CC(C)C(C(=O)O)N1C(=O)/C(=C/c2cccn2C)SC1=S` (stereo not drawn) gave Sfp inh -3.9%, BAZ2B block inconclusive, G9a block -15.9%[59 µM], HP1b binding inh -2.0% and JMJD2A Tudor inh -25.1%.
